# From PubChem BioAssay
# Unmarked numbers belong to inactive results. No rule for the calls is given here.
# Target: Pantothenate synthetase (Mycobacterium tuberculosis (strain ATCC 25618 / H37Rv)) (UniProt P9WIL5)
# Assay: Coupled enzyme confirmation of inhibitors against recombinant Mtb PanC (AID 375);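 also: 0% = full reaction with vehicle and 100% = no enzyme background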
# Details: coupled enzyme assay; at 10 µM, active compounds read high
# Chain of Pantothenate synthetase (Mycobacterium tuberculosis (strain ATCC 25618 / H37Rv)) (P9WIL5 whole entry, looked up): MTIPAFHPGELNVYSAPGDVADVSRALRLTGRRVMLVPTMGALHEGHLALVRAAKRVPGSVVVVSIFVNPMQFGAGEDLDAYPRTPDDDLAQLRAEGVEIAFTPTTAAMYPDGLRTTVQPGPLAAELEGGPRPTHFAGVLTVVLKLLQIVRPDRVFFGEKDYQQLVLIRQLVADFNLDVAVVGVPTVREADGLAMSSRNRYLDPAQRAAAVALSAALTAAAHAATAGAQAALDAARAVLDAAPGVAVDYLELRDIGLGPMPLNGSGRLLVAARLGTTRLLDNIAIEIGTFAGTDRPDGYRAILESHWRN
row,SMILES,inhibition [%]
1,O=C(CCCCn1c(=O)[nH]c2ccsc2c1=O)NCc1cccnc1,5
2,COC(=O)c1ccc(-c2sc3nc(N4CCOCC4)c4c(c3c2N)CCCC4)o1,0
3,COc1ccc(-c2cc(C(=O)Nc3ccc(C)cc3)no2)cc1,0
4,CCSc1nnc(NC(=O)c2ccccn2)s1,1
5,CCCCP(=O)(CCCC)Cc1ccccc1O,0
6,Cn1c(=O)cc(OCC(=O)NCCCN2CCN(c3cccc(Cl)c3)CC2)c2ccccc21,0
7,C=C(C)Cn1c(-c2ccccc2)nc2ccccc21,0
8,COC1CCCCC1NS(=O)(=O)c1ccccc1 (stereo not given),0
9,N#CCCCN1C(=O)C(O)(CC(=O)c2ccc3c(c2)OCCO3)c2ccccc21 (stereo not given),0
10,Cc1ccc(Br)cc1S(=O)(=O)N1CCN(c2ccccc2)CC1,0
11,Cn1nc(-c2ccc(C(=O)NCC3CCCO3)cc2)c2ccccc2c1=O (stereo not given),4
12,CCOC(=O)C1CCN(C(=O)CN(c2ccc(Cl)c(C(F)(F)F)c2)S(C)(=O)=O)CC1,4
13,C/C=C/Cn1c(Br)nc2c1c(=O)[nH]c(=O)n2C,0
14,COC(=O)CSc1nc2ncc(Cl)cc2[nH]1,1
15,CCOc1ccc2[nH]c(=O)c(CN(Cc3ccccc3)C(=O)N3CCCC3)cc2c1,6
16,COCc1cc(C)nc(SCC(=O)Nc2cccc(C)c2C)c1C#N,5
17,Cc1nc(Nc2nc(=O)c3ccccc3n2C)nc2c(C)cccc12,0
18,CCOC(=O)N1CCC(Nc2c(-c3ccc(C)cc3)c(=O)c2=O)CC1,0
19,CSc1nc(C)cc(Oc2ccc(=O)n(C)n2)n1,0
20,O=C(NCC(=O)N(c1cccnc1)C(C(=O)NC1CCCCC1)c1cccnc1)c1ccco1 (stereo not given),0

row,SMILES,inhibition [%]
1,CCCC1(C(=O)OCC)NC(c2ccc(N(C)C)cc2)C2C(=O)N(c3ccccc3)C(=O)C21 (stereo not given),0
2,CCC(C)NC(=O)c1cn(CC)c2ccc(S(=O)(=O)N(C)C)cc2c1=O (stereo not given),0
3,CCN1CCN(c2nc(-c3cccnc3)nc3ccccc23)CC1,0
4,CCCCCc1c(C)nc(Nc2nc(C)c3cc(OC)ccc3n2)[nH]c1=O,0
5,CC(=O)N1CCC2(CC1)CC(=O)c1cc(OCC(=O)NCc3ccc(C)cc3)ccc1O2,3
6,Cc1sc2nc(SCC(=O)Nc3c(C)n(C)n(-c4ccccc4)c3=O)n(C)c(=O)c2c1C,0
7,Cc1nnc(SCC(=O)Nc2c(Cl)cccc2Cl)[nH]c1=O,0
8,Cc1noc(C)c1S(=O)(=O)N1CCCC(C(=O)NCCc2ccc(Cl)cc2)C1 (stereo not given),3
9,O=C(NC1CCCCCC1)c1cc(S(=O)(=O)N2CCC3(CC2)OCCO3)ccc1F,5
10,CCCCOc1ccc(-c2ncc(C(=O)OCC)c(N)n2)cc1,11
11,CCCn1c(SCC(=O)Nc2ccccc2C(=O)OCC)nc2c1c(=O)n(C)c(=O)n2C,0
12,Cc1ccc(C)c(N2CCN(C(=O)c3cc4ccccn4n3)CC2)c1,0
13,CS(=O)(=O)NCC(c1cccnc1)N1CCN(c2ccc(F)cc2)CC1 (stereo not given),1
14,CCCCNC(=O)c1nc2ncc(Br)cn2n1,2
15,O=C(C1CCC(CNc2c(N3CCCCC3)c(=O)c2=O)CC1)N1CCc2ccccc2C1 (stereo not given),0
16,Cc1cc(Nc2ccccc2)n(-c2ccccc2)n1,3
17,N#CCc1ccc(NC(=O)Nc2cccc(Cl)c2)cc1,0
18,Cc1cc(-n2c(C)cc(C(=O)CSc3nc4ccccc4c(=O)n3Cc3ccco3)c2C)no1,0
19,Clc1ccc(Cn2ncc3c(NCc4cccnc4)ncnc32)cc1,0
20,COC(=O)c1ccc(C2NC(C(=O)O)CS2)cc1 (stereo not given),0
